# Source: PubChem BioAssay (NCATS)
# Several values for one entry are separate records, joined by “and”; a condition that tells them apart may be missing. Equal entries are not always repeated. Records with an inconclusive call do not appear. Entries that show only a call come without a potency. Activity calls are given as the source filed them. Unless noted, calls follow the shape of the dose curve; as a rule, active = well fitted curve in the direction sought with a large enough effect; inconclusive = small, poorly fitted or top-dose-only effect, or another doubt; inactive = no such curve, though single readings can be large; an effect the other way counts as inactive or inconclusive.
# Legend:
# [1] = Cell Viability - BJ (AID 421; calls by dose curve;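 also: potency is read from the fitted curve at half-maximal effect; cells exposed to compound for 40 hours at 37 °C before readout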); settings: BJ fibroblast viability, qHTS
# Summary of the method: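 Normal human BJ foreskin fibroblasts, 1500/well in complete medium, treated 40 hr at 37 °C. Cellular ATP by CellTiter-Glo luminescence; normalized to DMSO and 100 uM tamoxifen, AC50 from Hill fit.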
# [2] = Cell Viability - HepG2 (AID 433; calls by dose curve;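 also: potency is read from the fitted curve at half-maximal effect; cells exposed to compound for 40 hours; potency for ATP loss meaning cytotoxicity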); settings: qHTS
# Summary of the method: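 In this qHTS format, a 40 h, 37 °C compound incubation of HepG2 cells in complete medium precedes a 20 min CellTiter-Glo step at room temperature. Tamoxifen and doxorubicin serve as positive controls; Hill-equation fits yield AC50.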
# [3] = Cellular Toxicity (caspase-3) Jurkat (AID 655); settings: Jurkat caspase-3 activation, luminescence; caspase-3 activation: at 92.2 µM (top of the series), DMSO = 0%, tamoxifen = 100%;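 also: cells exposed to compound for 16 h at 37 °C before reading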
# Summary of the method: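 qHTS in human Jurkat T-cell leukemia line: 16 hr compound treatment at 37 °C, caspase-3/7 activity measured by Caspase-Glo luminescence. AC50 derived from Hill equation.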
# [4] = Cell Viability - LYMP1-002 - Assay at 16 hr (AID 948); settings: LYMP1-002 lymphoblastoid cell viability; series mostly up to 92.2 µM; also: potency is read from the fitted curve at half-maximal effect
# Summary of the method: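 In this qHTS, lymphoblastoid LYMP1-002 cells (human) receive compounds for 16 hr at 37 C. Viability is taken from CellTiter-Glo ATP luminescence, and AC50 derives from standard Hill fits.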
# [5] = MultiTox-Fluor Cytotoxicity Assay - LYMP1-002 - Live Cells (AID 955); settings: LYMP1-002 lymphoblastoid live-cell protease fluorescence viability; series mostly up to 46.1 µM;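 also: cells exposed to compound for 16 hours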
# Summary of the method: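 Cells were seeded at 2500 per well and incubated 5 hr. Compounds were then added for 16 hr at 37 C, followed by MultiTox-Fluor reagent for 60 min at room temperature and fluorescence reading of viable-cell protease signal.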
# [6] = Cell Viability - LYMP2-003 (AID 965); settings: LYMP2-003 lymphoblastoid cell viability; series mostly up to 92.2 µM;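 also: cells exposed to compounds for 24 h before reading; nearly all actives have a fitted effect of over 50% in size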; also: potency is read from the fitted curve at half-maximal effect
# Summary of the method: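 qHTS, human lymphoblastoid line, 2500 cells/well, complete medium. 24 h drug, 37 C. ATP-based luminescent readout; Hill-fit AC50.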
# [7] = Cell Viability - LYMP2-011 (AID 969); settings: LYMP2-011 lymphoblastoid cells viability; series mostly up to 92.2 µM; also: nearly all actives have a fitted effect of over 60% in size; also: potency is read from the fitted curve at half-maximal effect
# Summary of the method: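 In this qHTS cytotoxicity format, compounds are tested across concentrations on human lymphoblastoid cells in complete medium for 24 hours at 37 C. Viability is taken as cellular ATP measured by luciferase luminescence.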
# [8] = Cell Viability - LYMP2-013 (AID 970); settings: LYMP2-013 lymphoblastoid cells viability; series mostly up to 92.2 µM; also: nearly all actives have a fitted effect of over 55% in size; also: potency is read from the fitted curve at half-maximal effect
# Summary of the method: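 Cytotoxicity is scored as a concentration-dependent drop in intracellular ATP in human lymphoblastoid cells after 24 hr compound exposure at 37 C. ATP is quantified by luciferase luminescence, and AC50 values come from Hill-equation modeling.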
# [9] = Cell Viability - LYMP2-023 (AID 975); settings: LYMP2-023 lymphoblastoid cell viability; series mostly up to 92.2 µM; also: nearly all actives have a fitted effect of over 55% in size; also: potency is read from the fitted curve at half-maximal effect
# Summary of the method: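 Steps: seed 2500 human lymphoblastoid cells per well, incubate 5 hr at 37 C, add compound for 24 hr at 37 C, add CellTiter-Glo, hold 30 min at room temperature, read luminescence. AC50 derived by Hill modelling.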
# [10] = Cell Viability - LYMP2-002 (AID 977); settings: LYMP2-002 lymphoblastoid cell viability, qHTS; series mostly up to 92.2 µM;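 also: compound exposure lasted 24 h at 37 °C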
# Summary of the method: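 In this qHTS viability screen, 2500 human lymphoblastoid cells per well receive compound for 24 hr at 37 C, and luciferase-based ATP luminescence gives the viability signal. Tetraoctylammonium bromide serves as positive control.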
# [11] = Cell Viability - LYMP2-006 (AID 978); settings: LYMP2-006 lymphoblastoid cell viability, qHTS; series mostly up to 92.2 µM; also: nearly all actives have a fitted effect of over 60% in size; also: potency is read from the fitted curve at half-maximal effect
# Summary of the method: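 In this cytotoxicity screen, the human lymphoblastoid line grew in complete medium with test compounds for 24 hr at 37 C. Cellular ATP served as the viability signal.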
# [12] = Cell Viability - LYMP2-008 (AID 980); settings: LYMP2-008 lymphoblastoid cell viability, qHTS; series mostly up to 92.2 µM; also: nearly all actives have a fitted effect of over 60% in size; also: potency is read from the fitted curve at half-maximal effect
# Summary of the method: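 Cells seeded at 2500/well and rested 5 hr at 37 C; compounds added over a concentration range and incubated 24 hr at 37 C; CellTiter-Glo added, 30 min at room temperature; luminescence read and AC50 fitted with Hill model.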
# [13] = Cell Viability - LYMP2-012 (AID 982); settings: LYMP2-012 lymphoblastoid cell viability qHTS; series mostly up to 92.2 µM;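 also: cellular ATP by luciferase luminescence where a drop means cytotoxicity; cells exposed to compound for one day before reading; nearly all actives have a fitted effect of over 55% in size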; also: potency is read from the fitted curve at half-maximal effect
# [14] = Cell Viability - LYMP2-020 (AID 986); settings: series mostly up to 92.2 µM; also: nearly all actives have a fitted effect of over 55% in size; also: potency is read from the fitted curve at half-maximal effect
# Summary of the method: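 Seed 2500 cells per well and incubate 5 hr at 37 C. Add compounds at a concentration series and incubate 24 hr at 37 C. Add CellTiter-Glo, wait 30 min at RT, read luminescence, and fit a Hill curve for AC50.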
# [15] = Cell Viability - LYMP2-022 (AID 987); settings: LYMP2-022 lymphoblastoid cell viability; series mostly up to 92.2 µM; also: nearly all actives have a fitted effect of over 55% in size; also: potency is read from the fitted curve at half-maximal effect
# Summary of the method: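 Cells were seeded at 2500 per well, rested 5 hr at 37 C, and treated with titrated compounds for 24 hr at 37 C. Cellular ATP was then quantified by luciferase luminescence, and AC50 values were derived from Hill-modelled concentration-response curves.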
# [16] = Cell Viability - LYMP2-024 (AID 988); settings: LYMP2-024 lymphoblastoid cell viability; series mostly up to 92.2 µM; also: nearly all actives have a fitted effect of over 60% in size; also: potency is read from the fitted curve at half-maximal effect
# Summary of the method: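 qHTS cytotoxicity, human lymphoblastoid line, complete medium; 24 h cpd treatment, 37 C; CellTiter-Glo ATP luminescence readout; tetraoctylammonium bromide positive control; AC50 via Hill fit.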
# [17] = Cell Viability - LYMP1-002 - Assay at 40 hr (AID 994); settings: LYMP1-002 lymphoblastoid cell viability; series mostly up to 92.2 µM; also: nearly all actives have a fitted effect of over 60% in size; also: potency is read from the fitted curve at half-maximal effect
# Summary of the method: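 Cells are plated at 2500 per well and rested 5 hr at 37 C. Compounds are added and incubated 40 hr at 37 C. CellTiter-Glo reagent is added for 30 min at room temperature before luminescence is read.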
# [18] = qHTS assay for small molecule antagonists of retinoid X receptor alpha signaling (AID 588546); settings: HEK293T RXRa-UAS-bla, beta-lactamase ratio, antagonist mode; measured here: W530 green channel, cytotoxicity proxy;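 also: cells stimulated with 9-cis-retinoic acid as agonist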
# Summary of the method: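 Beta-lactamase reporter inhibition, read as CCF4 fluorescence ratio (ex 405, em 460/530 nm) after 2 h at RT. HEK293T UAS-bla cells, 2500/well, were stimulated with 9-cis-RA at 500 or 100 nM final alongside test compound for 18 h at 37 C.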
# [19] = Cell Viability - Mesenchymal (AID 546); settings: mesenchymal cells viability, qHTS; activity change, negative = cytotoxicity: at 91.7 µM (top of the series);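 also: cells exposed to compound for 40 hours before reading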; also: potency is read from the fitted curve at half-maximal effect
# Summary of the method: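 In this qHTS cytotoxicity format, glomerulus-derived human mesenchymal kidney cells received compound for 40 hr, then luciferase-based ATP quantitation. Concentration-response data were fitted with the Hill equation.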
# [20] = qHTS assay for environmental chemicals that activate the Aryl hydrocarbon Receptor (AhR) signaling pathway (AID 651777); settings: 1A2-DRE human hepatoma cells, luciferase, 24 h; activation: stronger effect = higher value; also: nearly all actives have a fitted effect of over 15% in size
# Summary of the method: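 Measured luciferase activity, read 30 min after One-Glo addition at room temperature, from human hepatoma cells bearing a dioxin response element–CYP1A2 promoter reporter and exposed to compound for 24 hr at 37 C.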
Structure (SMILES),Potency [1],Potency [2],Potency [3],Potency [4],outcome [5],Potency [6],Potency [7],Potency [8],Potency [9],Potency [10],Potency [11],Potency [12],Potency [13],Potency [14],Potency [15],Potency [16],Potency [17],max response [18] [%],Potency [19],activation [20]
Nc1ccc(N=Nc2ccccc2)c(N)c1,> 92 µM (inactive),> 92 µM (inactive),inactive,inactive,inactive,inactive,inactive,inactive,inactive,inactive,inactive,inactive,inactive,inactive,inactive,inactive,inactive,-9.61,,
Brc1ccc(-c2ccccc2)cc1,> 92 µM (inactive),> 92 µM (inactive),inactive,inactive,inactive,,inactive,inactive,inactive,inactive,inactive,inactive,inactive,inactive,inactive,inactive,inactive,,inactive,11.7% (inactive)
Cc1c(N)cccc1Cl,> 92 µM (inactive),> 92 µM (inactive),inactive,inactive,inactive,inactive,inactive,inactive,inactive,inactive,inactive,inactive,inactive,inactive,inactive,inactive,inactive,0.883,inactive,-0.26% (inactive)
C/C(Cl)=C/CCl,> 92 µM (inactive),> 92 µM (inactive),inactive,inactive,inactive,inactive,inactive,inactive,inactive,inactive,inactive,inactive,inactive,inactive,inactive,inactive,inactive,-2.04,inactive,0.708% (inactive)
CC(=O)OCc1ccc2c(c1)OCO2,> 92 µM (inactive),> 92 µM (inactive),inactive,inactive,inactive,inactive,inactive,inactive,inactive,inactive,inactive,inactive,inactive,inactive,inactive,inactive,inactive,8.84,inactive,1.36% (inactive)
CC1=C(/C=C/C(C)=C/C=C/C(C)=C/C=O)C(C)(C)CCC1,35.2 µM (active),,,,,50.1 µM (active),63.1 µM (active),50.1 µM (active),50.1 µM (active),,63.1 µM (active),39.8 µM (active),50.1 µM (active),,39.8 µM (active),39.8 µM (active),50.1 µM (active),-0.803,31.6 µM (active),4.9% (inactive)
CCNC(=S)NCC,> 92 µM (inactive),> 92 µM (inactive),inactive,inactive,inactive,inactive,inactive,inactive,inactive,inactive,inactive,inactive,inactive,inactive,inactive,inactive,inactive,-3.33,inactive,1.67% (inactive)
C/C=C1/C(=O)C[C@H]2[C@@H]3CCC4=CC(=O)CC[C@]4(C)[C@H]3CC[C@]12C,> 92 µM (inactive),> 92 µM (inactive),,50.1 µM (active),,inactive,50.1 µM (active),50.1 µM (active),,,50.1 µM (active),50.1 µM (active),39.8 µM (active),39.8 µM (active),39.8 µM (active),39.8 µM (active),,,,1.95% (inactive)
COc1cc(-c2ccc(N=C=O)c(OC)c2)ccc1N=C=O,> 92 µM (inactive),> 92 µM (inactive),inactive,inactive,inactive,inactive,inactive,inactive,inactive,inactive,inactive,inactive,inactive,inactive,inactive,inactive,inactive,-13.8,inactive,0.786% (inactive) and 6.25% (inactive)
CCOC(=O)C1OC1c1ccccc1 (stereo not drawn),> 92 µM (inactive),> 92 µM (inactive),inactive,inactive,inactive,inactive,inactive,inactive,inactive,inactive,inactive,inactive,inactive,inactive,inactive,inactive,inactive,-0.854,inactive,-0.0092% (inactive)
OC1CCCCC1,> 92 µM (inactive),> 92 µM (inactive),inactive,inactive,inactive,inactive,inactive,inactive,inactive,inactive,inactive,inactive,inactive,inactive,inactive,inactive,inactive,10.1,inactive,-0.284% (inactive)
C=CC1CO1 (stereo not drawn),> 92 µM (inactive),> 92 µM (inactive),inactive,inactive,inactive,inactive,inactive,inactive,inactive,inactive,inactive,inactive,inactive,inactive,inactive,inactive,inactive,-2.46,inactive,-0.433% (inactive)
C[C@@H]1CC2(OC(O)[C@]3(C)O[C@H]23)O[C@H]2C[C@@]3(C)[C@@H]4CC[C@H]5C(C)(C)C(O[C@@H]6OC[C@@H](O)[C@H](O)[C@H]6O)CC[C@@]56C[C@@]46CC[C@]3(C)[C@@H]12 (stereo partly drawn),> 92 µM (inactive),,,,inactive,inactive,inactive,inactive,inactive,inactive,,,50.1 µM (active),,,39.8 µM (active),,,,0.629% (inactive)
